Among the data in PubChem BioAssay (NCI) are growth values, retold here.

This is part of a sample that, as a whole, favours compounds with a hit. Of some 83,000 tested, about 20% had one in any assay.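 The test compound was applied at a single concentration to cells in 96-well plates for 48 hours, and percent growth was recorded.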 Unmarked numbers belong to inactive results. Calls of active or inactive are those of the source. The calls were made as follows: active = growth percent below 10; inactive = the rest.

Holding throughout (assay): NCI-60 one-dose screen, 48 h (100 = growth as untreated, 0 = no growth, -100 = all killed)
The subject of one test is DU-145 prostate. The conditions noted are these: 10 µM unless noted.
The test system of the next test is K-562 leukemia. As to conditions: 10 µM unless noted.
In another test the test system is MALME-3M melanoma. As to conditions: 10 µM unless noted.
For another test, the system named is MDA-MB-231 breast. The conditions noted are these: 10 µM unless noted.
The test system of another test is RXF 393 renal. As to conditions: 10 µM unless noted.
The next test relates to SF-268 CNS. As to conditions: 10 µM unless noted.
The test system of the next test is SF-295 CNS. As to conditions: 10 µM unless noted.
A further test deals with SF-539 CNS. The conditions noted are these: 10 µM unless noted.
The subject of another test is UACC-257 melanoma. As to conditions: 10 µM unless noted.
The next test concerns M14 melanoma. The conditions noted are these: 10 µM unless noted.
A further test concerns HCT-15 colon. The conditions noted are these: 10 µM unless noted.
The next test concerns HT29 colon. The conditions noted are these: 10 µM unless noted.
For a further test, the system named is SNB-75 CNS. As to conditions: 10 µM unless noted.
A further test deals with SNB-19 CNS. The conditions noted are these: 10 µM unless noted.
The subject of the next test is U251 CNS. As to conditions: 10 µM unless noted.
For another test, the system named is PC-3 prostate. The conditions noted are these: 10 µM unless noted.
For the next test, the system named is SK-MEL-5 melanoma. As to conditions: 10 µM unless noted.
A further test concerns UACC-62 melanoma. The conditions noted are these: 10 µM unless noted.
For the next test, the system named is LOX IMVI melanoma. As to conditions: 10 µM.
A further test concerns SK-MEL-28 melanoma. As to conditions: 10 µM unless noted.

In the case of `C#CCOc1ccc(/C=N/Nc2nc(-c3cc4cc(Br)ccc4oc3=O)cs2)cc1OC`, the growth in the test on DU-145 prostate was 69.1%; with K-562 leukemia, 58%; in the test with MALME-3M melanoma, 59.4%; in the test on MDA-MB-231 breast, 36.3%; in the test with RXF 393 renal, 58.1%; in the test on SF-268 CNS it was 59.6%. Further, the growth is 24.2% in the test with SF-295 CNS; 25.1% in the test on SF-539 CNS; 86.4% in the test on UACC-257 melanoma; 79.4% in the test on M14 melanoma; 85.4% in the test with HCT-15 colon; 36.1% in the test with HT29 colon. In addition, the growth with SNB-75 CNS is 84.5%; in the test on SNB-19 CNS it was 49.6%; in the test on U251 CNS, 12.5%; in the test on PC-3 prostate it was 74.2%; in the test on SK-MEL-5 melanoma, 87.1%; in the test with UACC-62 melanoma, 57.5%. Moreover, the values for the growth with LOX IMVI melanoma and with SK-MEL-28 melanoma were 49.5% and 78.2%, respectively.
Consider `CCS(=O)(=O)N1CCCC(C(=O)Nc2nc3ccc(NC(=O)c4ccc(F)c(OC)c4F)cc3s2)C1` (stereo not given), for which the growth in the test on DU-145 prostate is 77.2%; in the test with K-562 leukemia, 38.6%; in the test with MALME-3M melanoma, 67.9%; with MDA-MB-231 breast it was 81.7%; with RXF 393 renal it was 26.9%; in the test with SF-268 CNS it was 68.5%. In addition, the growth is 48.8% in the test on SF-295 CNS; 57.6% in the test with SF-539 CNS; 37.4% in the test with UACC-257 melanoma; 78.5% with M14 melanoma; 51% in the test with HCT-15 colon; 69.2% in the test with HT29 colon. The growth is 62.5% in the test on SNB-75 CNS; 78.9% with SNB-19 CNS; 65.9% with U251 CNS; 50.6% in the test on PC-3 prostate; -7.02% (active) in the test with SK-MEL-5 melanoma; 58.2% in the test with UACC-62 melanoma. Besides, the growth with LOX IMVI melanoma was 67.6%; in the test with SK-MEL-28 melanoma, 78.6%.
For `Cc1ccc(C2=NN(c3nc(-c4cc5ccccc5oc4=O)cs3)C(c3ccc(C)cc3)C2)cc1` (stereo not given), the growth with DU-145 prostate is 113%; in the test with K-562 leukemia it was 101%; in the test with MALME-3M melanoma it was 91.6%; with MDA-MB-231 breast, 84.4%; in the test with RXF 393 renal, 103%; in the test on SF-268 CNS it was 120%. The growth in the test on SF-295 CNS is 99.6%; in the test on SF-539 CNS, 93.9%; with UACC-257 melanoma, 112%; with M14 melanoma, 106%; in the test on HCT-15 colon, 91.7%; with HT29 colon, 124%. In addition, the growth is 96.2% in the test on SNB-75 CNS; 94.7% in the test with SNB-19 CNS; 99.9% with U251 CNS; 99.9% in the test on PC-3 prostate; 101% in the test with SK-MEL-5 melanoma; 91.2% in the test with UACC-62 melanoma. Besides, the growth with LOX IMVI melanoma is 91.2%; with SK-MEL-28 melanoma, 123%.
Take `C#CCOc1cc(N(CC)CC)ccc1C(C(=O)NC(C)(C)C)N(C(=O)C1CCc2cc(F)ccc2O1)c1ccccc1Br` (stereo not given): the growth is 74% in the test on DU-145 prostate; 31.3% in the test on K-562 leukemia; 77.4% in the test on MALME-3M melanoma; 63% in the test on MDA-MB-231 breast; 81.6% in the test with RXF 393 renal; 62.1% in the test with SF-268 CNS. Further, the growth in the test on SF-295 CNS is 62.8%; with SF-539 CNS, 72.5%; in the test on UACC-257 melanoma, 60%; with M14 melanoma, 55.5%; with HCT-15 colon, 50.2%; in the test on HT29 colon, 51.1%. For the same compound, the growth in the test with SNB-75 CNS is 97.5%; with SNB-19 CNS, 56.5%; in the test with U251 CNS it was 48.6%; with PC-3 prostate it was 27.3%; in the test with SK-MEL-5 melanoma, 56.8%; in the test on UACC-62 melanoma, 40.8%. Besides, the growth was 31.7% in the test with LOX IMVI melanoma and 64.8% with SK-MEL-28 melanoma.
On to `CC(=O)OCC1OC(OC2C(COC(C)=O)OC(n3cc(COc4ccc5ccc(=O)oc5c4)nn3)C(OC(C)=O)C2OC(C)=O)C(OC(C)=O)C(OC(C)=O)C1OC(C)=O` (stereo not given), for which the growth in the test with DU-145 prostate was 108%; with K-562 leukemia it was 92.1%; in the test on MALME-3M melanoma, 101%; with MDA-MB-231 breast, 101%; in the test on RXF 393 renal it was 90.5%; in the test on SF-268 CNS it was 91.8%. The growth with SF-295 CNS was 113%; in the test with SF-539 CNS it was 100%; with UACC-257 melanoma it was 112%; with M14 melanoma it was 107%; with HCT-15 colon, 102%; in the test on HT29 colon, 114%. The growth in the test with SNB-75 CNS is 69.2%; with SNB-19 CNS it was 100%; in the test with U251 CNS it was 106%; in the test on PC-3 prostate, 98.8%; with SK-MEL-5 melanoma, 99.2%; with UACC-62 melanoma, 94.2%. Moreover, the growth with LOX IMVI melanoma is 104%; with SK-MEL-28 melanoma, 109%.
In the case of `C#CCOc1cc(N(CC)CC)ccc1C(C(=O)NC(C)(C)C)N(C(=O)C1CCc2cc(F)ccc2O1)c1cc(C)cc(C)c1` (stereo not given), the growth in the test on DU-145 prostate is 58.1%; with K-562 leukemia, 16.4%; in the test on MALME-3M melanoma, 59.4%; with MDA-MB-231 breast, 46.7%; in the test with RXF 393 renal, 42.9%; in the test with SF-268 CNS, 38.2%. Further, the growth was 33.5% in the test with SF-295 CNS; 53.5% in the test with SF-539 CNS; 42.5% with UACC-257 melanoma; 39.9% with M14 melanoma; 31.9% in the test with HCT-15 colon; 40.4% in the test with HT29 colon. The growth in the test with SNB-75 CNS is 45.7%; in the test on SNB-19 CNS it was 38.3%; in the test with U251 CNS it was 19.5%; in the test on PC-3 prostate, 13.2%; in the test on SK-MEL-5 melanoma it was 44.7%; in the test with UACC-62 melanoma, 33.8%. In addition, the growth was 32.5% in the test with LOX IMVI melanoma and 62.9% with SK-MEL-28 melanoma.
Take `CCCS(=O)(=O)N1CCCC(C(=O)Nc2nc3ccc(NC(=O)c4ccc(F)c(OC)c4F)cc3s2)C1` (stereo not given): the growth in the test with DU-145 prostate was 72.7%; with K-562 leukemia, 27.6%; with MALME-3M melanoma, 52.7%; in the test with MDA-MB-231 breast, 62.9%; in the test on RXF 393 renal, 8.45% (active); with SF-268 CNS, 56.9%. The growth in the test on SF-295 CNS was 23%; in the test with SF-539 CNS, 47.2%; in the test with UACC-257 melanoma it was 25.2%; in the test with M14 melanoma it was 56.7%; with HCT-15 colon, 37.1%; in the test on HT29 colon, 54.2%. Also, the growth in the test with SNB-75 CNS was 64.1%; with SNB-19 CNS, 63.7%; with U251 CNS it was 51.5%; in the test with PC-3 prostate, 37.3%; in the test with SK-MEL-5 melanoma, -41% (active); with UACC-62 melanoma, 45.4%. Besides, the growth in the test on LOX IMVI melanoma was 37.6%; in the test on SK-MEL-28 melanoma it was 59.9%.
